# Data reported in the OligoGym collection.
# How the values were obtained:
# Test in all cases: pooled miR-30 sensor sort-seq; sequence = guide strand
# Settings in all cases: shRNA
# CYP2E1 = molecular target: CYP2E1
# CYP4A22 = molecular target: CYP4A22
# CYP4A11 = molecular target: CYP4A11
# CYTH1 = molecular target: CYTH1
# CYSLTR1 = molecular target: CYSLTR1
# CYP4V2 = molecular target: CYP4V2
# DAGLA = molecular target: DAGLA
# DCAF4L2 = molecular target: DCAF4L2
# DCHS2 = molecular target: DCHS2
# DAZ2 = molecular target: DAZ2
# DCPS = molecular target: DCPS
# DCST1 = molecular target: DCST1
# DCTN6 = molecular target: DCTN6
# DCX = molecular target: DCX
# Note: reference of the scale not given here.
sequence,measurement,setting,value
TTGTAGTCAAAATGCTTGCGGA,sensor-assay potency score (higher = more potent),CYP2E1,-0.87
TTGGTCTGTGTGCTGATGGGCC,sensor-assay potency score (higher = more potent),CYP4A22,-0.327
TTCATGGCAAATTGTTTCCCGA,sensor-assay potency score (higher = more potent),CYP4A22,-0.959
TAAACAAATACATCAGCCTTAG,sensor-assay potency score (higher = more potent),CYP2E1,-0.917
TTCATGGAGCTTCTCTTCGATC,sensor-assay potency score (higher = more potent),CYP2E1,-1.27
TTATTGTAAAGCTGGAGCCAGG,sensor-assay potency score (higher = more potent),CYP2E1,-1.09
ATGTAGGGCATCTCTTGCCTAT,sensor-assay potency score (higher = more potent),CYP2E1,-1.01
TAGCTCCTGGTCCTGTTGGAGC,sensor-assay potency score (higher = more potent),CYP4A11,-1.31
TCACTGTACTTGAACTTTCCAT,sensor-assay potency score (higher = more potent),CYP2E1,-0.768
TTGGGGATGAGGTATCCTCTGA,sensor-assay potency score (higher = more potent),CYP2E1,-0.671
TGGTCGTGTTGGAACTCCTGGA,sensor-assay potency score (higher = more potent),CYP4A22,-0.8
TTGATCTTCTCCAGCTCCCCCT,sensor-assay potency score (higher = more potent),CYP4A22,-0.672
TAGAAACTTCTCATCATTGTAG,sensor-assay potency score (higher = more potent),CYP2E1,1.11
TAGATGGTGTCATTCTGGTGAA,sensor-assay potency score (higher = more potent),CYP4A11,-0.837
AACACAAGTCGTGCCATGGGGA,sensor-assay potency score (higher = more potent),CYP4A22,-0.895
AAGTAGTGTAGAAAGCTGGGAA,sensor-assay potency score (higher = more potent),CYP2E1,0.682
TTGGATCACTTGGTCTGTGTGC,sensor-assay potency score (higher = more potent),CYP4A22,-0.603
ATATTCTTCAATTCCAACTGGA,sensor-assay potency score (higher = more potent),CYP2E1,0.347
ATAGTCACTGTACTTGAACTTT,sensor-assay potency score (higher = more potent),CYP2E1,-0.806
TGGCCCTCAAACATGAACGTGT,sensor-assay potency score (higher = more potent),CYP4A22,-0.767
TTCTGCTATCTCATCCTTCAGC,sensor-assay potency score (higher = more potent),CYTH1,-0.329
TAGAGGTTGACATACAAAGCAT,sensor-assay potency score (higher = more potent),CYSLTR1,-0.639
TTGGTCTTTATTGTCGGGGATA,sensor-assay potency score (higher = more potent),CYTH1,-1.5
TTGGGAATGTCTTCACCCGTTC,sensor-assay potency score (higher = more potent),CYP4A22,-0.893
TAACTTGGTCTTTATTGTCGGG,sensor-assay potency score (higher = more potent),CYTH1,-0.54
TTTTAGTTTGATTGTCTTGTGG,sensor-assay potency score (higher = more potent),CYSLTR1,-0.438
TGCACTGACAATATCGCTGGGC,sensor-assay potency score (higher = more potent),CYTH1,0.0607
TTCAACTTGATCCAGATGCCAT,sensor-assay potency score (higher = more potent),CYP4V2,-0.613
TTGGGTTGTGGTGAAGGCCATA,sensor-assay potency score (higher = more potent),CYP4A22,-1
TATGCAGGTAGAGCTGAGCTGC,sensor-assay potency score (higher = more potent),CYP4A22,-1.03
TACTTCTGCTATCTCATCCTTC,sensor-assay potency score (higher = more potent),CYTH1,0.117
TAAATTAATCATGTATACTTGG,sensor-assay potency score (higher = more potent),CYSLTR1,-0.15
TTGTCTGACAAGATGCTCCCAT,sensor-assay potency score (higher = more potent),CYP4A22,0.46
TAGCTCCTGGTCGTGTTGGAAC,sensor-assay potency score (higher = more potent),CYP4A22,-1.63
TTGTAGCTCCTGGTCGTGTTGG,sensor-assay potency score (higher = more potent),CYP4A22,-0.703
TCATTCTATAAACTGCACGGAC,sensor-assay potency score (higher = more potent),CYP4V2,-0.644
TTAGTTTGATTGTCTTGTGGGG,sensor-assay potency score (higher = more potent),CYSLTR1,0.0611
TTCTTCAGGTCTTCTACTGTAG,sensor-assay potency score (higher = more potent),CYP4V2,-0.329
TAGGATCCATGGGATTTCGGGT,sensor-assay potency score (higher = more potent),CYP4A22,-1.1
TTTGTGAACATAATAGACCACA,sensor-assay potency score (higher = more potent),CYSLTR1,-0.314
TTCTGGTTGGATTCTATCCAAA,sensor-assay potency score (higher = more potent),CYP4V2,-1.62
TTAGAACTCTGTAACCTGCCAC,sensor-assay potency score (higher = more potent),CYP4V2,0.681
TTTCTGAATGTAGACAGCCTTT,sensor-assay potency score (higher = more potent),CYSLTR1,-1.15
TAACACATTCCAGATACCGAAG,sensor-assay potency score (higher = more potent),CYP4V2,-1.38
ATTTCAACACAAGTCGTGCCAT,sensor-assay potency score (higher = more potent),CYP4A22,-0.11
TGACACATAATGCAAGACCAAA,sensor-assay potency score (higher = more potent),CYSLTR1,-1.62
TTCTAGACCAAGCTCTTCTCTT,sensor-assay potency score (higher = more potent),CYP4V2,-0.575
TTGACATACAAAGCATAGGTGC,sensor-assay potency score (higher = more potent),CYSLTR1,-0.753
TTTAGTTTGATTGTCTTGTGGG,sensor-assay potency score (higher = more potent),CYSLTR1,0.715
TAGAAATGGAGAACTGGTCAAA,sensor-assay potency score (higher = more potent),CYSLTR1,-0.616
TTGTCAGTCAGAATGAACCAGC,sensor-assay potency score (higher = more potent),CYTH1,-0.752
TTTCAACACAAGTCGTGCCATG,sensor-assay potency score (higher = more potent),CYP4A22,-0.809
AAACATGAACGTGTCCACCTCA,sensor-assay potency score (higher = more potent),CYP4A22,-0.12
TCAACTGTCCTTCTAGACCAAG,sensor-assay potency score (higher = more potent),CYP4V2,-1.36
ATATCTTCATGACTTAGCCTGT,sensor-assay potency score (higher = more potent),CYP4V2,-0.479
TTTTGACCTATACAGTTCCTGG,sensor-assay potency score (higher = more potent),CYP4V2,-1.19
TTCTTCTCGAATATCTTCATGA,sensor-assay potency score (higher = more potent),CYP4V2,-0.54
ATACCTACACACACAAACCTGG,sensor-assay potency score (higher = more potent),CYSLTR1,-0.207
TTCCTGAATCCGTTGTAGCTCC,sensor-assay potency score (higher = more potent),CYP4A22,-0.657
TAGAAGTCCGGATCTTGTCAGC,sensor-assay potency score (higher = more potent),DAGLA,-0.641
TTTCATCTGAGAGTCTGTCTTG,sensor-assay potency score (higher = more potent),DAGLA,0.187
TAAACATCTCACAAACTGCTGC,sensor-assay potency score (higher = more potent),DCAF4L2,-0.0348
TTTCTTCTTGTCATGGTCCACC,sensor-assay potency score (higher = more potent),DAGLA,-0.657
TTCTTCGTTCACATGCACGGGT,sensor-assay potency score (higher = more potent),DCAF4L2,0.233
TAGAATAGGTCAATTCTCCATA,sensor-assay potency score (higher = more potent),DCHS2,-0.353
TTTTCTGGAACAATACAGCTGA,sensor-assay potency score (higher = more potent),DCHS2,0.21
ATACTTATTAAACTCAACCATT,sensor-assay potency score (higher = more potent),DCHS2,-1.29
TACTGTGTTACACATTTAGTGG,sensor-assay potency score (higher = more potent),DCAF4L2,-1.02
TTAGGAACGGTGCACACTCATG,sensor-assay potency score (higher = more potent),DAGLA,-1.56
TGGATAAGCAGAATAAGCCTGA,sensor-assay potency score (higher = more potent),DAZ2,-0.294
TAGCTGGTTCTTTCGTAGCATG,sensor-assay potency score (higher = more potent),DCAF4L2,-1.53
TTTGTAGCGGAGCATCTCTTGT,sensor-assay potency score (higher = more potent),DAGLA,-1.44
TTATAGTAAAGCACTCATCAGT,sensor-assay potency score (higher = more potent),DCHS2,-0.223
TATATTTATAGAATAAGCTATA,sensor-assay potency score (higher = more potent),DAGLA,-0.774
TAGAGGTCTTGGAAGGAGCTGC,sensor-assay potency score (higher = more potent),DAGLA,0.223
TATTCCTGTAGTCATCTCCCGT,sensor-assay potency score (higher = more potent),DCPS,-0.287
TTATCTTTGACACTGAGCCCTT,sensor-assay potency score (higher = more potent),DCAF4L2,-0.414
TAATCTAGAATCGCTTTTGTTG,sensor-assay potency score (higher = more potent),DCHS2,-0.749
TGGATTATCATTGACATCCAGC,sensor-assay potency score (higher = more potent),DCHS2,-1.15
TTCATAGTCAAACTGTCGCCGC,sensor-assay potency score (higher = more potent),DCHS2,-0.481
TGTATCTTCTCTATTGACCTAT,sensor-assay potency score (higher = more potent),DCAF4L2,0.0322
TTGAGGTCGAGGTACTTGGTGT,sensor-assay potency score (higher = more potent),DAGLA,-0.552
TACCTATGAACAGCGACGCTGG,sensor-assay potency score (higher = more potent),DCAF4L2,-0.732
TATACAGGCAACTGATATCCAG,sensor-assay potency score (higher = more potent),DAZ2,-0.956
TCTGACTGTCTTTTTCTGCTTG,sensor-assay potency score (higher = more potent),DCAF4L2,0.906
TTGGAGTATCTGCAAGTCCCAC,sensor-assay potency score (higher = more potent),DCAF4L2,-0.914
TTAACTGAAACAACTTTACAGA,sensor-assay potency score (higher = more potent),DCAF4L2,-0.678
TTTTCTTTTGTCAACTGCCCAT,sensor-assay potency score (higher = more potent),DCAF4L2,-0.395
TTCATCTGAGAGTCTGTCTTGT,sensor-assay potency score (higher = more potent),DAGLA,0.509
TGTACCTTGATTACAGTCGTAT,sensor-assay potency score (higher = more potent),DCHS2,-0.366
TATATCAGTCACCTGTACCTTG,sensor-assay potency score (higher = more potent),DCHS2,0.322
TATACAATATACAGAAACCTTT,sensor-assay potency score (higher = more potent),DAGLA,-0.353
TTGAGAACATAAACTGAGGTGC,sensor-assay potency score (higher = more potent),DCHS2,0.162
TCGTGATTATCTTCACTTCTTT,sensor-assay potency score (higher = more potent),DAZ2,-0.86
TAGAAAGAAACAAGTCTCCGGT,sensor-assay potency score (higher = more potent),DCHS2,0.782
TTAAGTACAAAAAAAGTCTGGG,sensor-assay potency score (higher = more potent),DAGLA,0.278
TGAATTATCATTCTCATCCTGT,sensor-assay potency score (higher = more potent),DCHS2,0.421
TTGAGGGTCGGATACTGTGGGC,sensor-assay potency score (higher = more potent),DAGLA,-1.18
TTTGCAGAGAAGTCACTGCTGA,sensor-assay potency score (higher = more potent),DCAF4L2,0.521
TTGGGTACTAGTAGGAGGCTGG,sensor-assay potency score (higher = more potent),DCST1,0.466
TTTGCTACTCAGCAGGTCCTTG,sensor-assay potency score (higher = more potent),DCST1,-0.773
TTAAGAGTACATAAACACTGTG,sensor-assay potency score (higher = more potent),DCTN6,-0.096
TTTCACTTTCTACACATACAAC,sensor-assay potency score (higher = more potent),DCTN6,-1.58
TCTTCGTAGATGTTCATGGGGT,sensor-assay potency score (higher = more potent),DCST1,-0.405
TAGTCATCTCCCGTCTCTCGGA,sensor-assay potency score (higher = more potent),DCPS,-0.952
TTCGGTAGAAGCTACAGTGGGC,sensor-assay potency score (higher = more potent),DCX,0.324
ATCGGTACTGCAGCTCTCCAGT,sensor-assay potency score (higher = more potent),DCST1,-0.753
TACAAGAACATAATCTTCTGTT,sensor-assay potency score (higher = more potent),DCST1,0.614
AATGACATTACACACATCTTGC,sensor-assay potency score (higher = more potent),DCX,-0.654
TAGGAAAATGATTTTGTCCCGC,sensor-assay potency score (higher = more potent),DCPS,-0.432
TAACAGGCAGAGACACACTAAC,sensor-assay potency score (higher = more potent),DCST1,-1.38
TTTAGGTTGCAACAAGCCCCAA,sensor-assay potency score (higher = more potent),DCTN6,-1.26
TTTTAGAAAATTCACTTGGAGA,sensor-assay potency score (higher = more potent),DCPS,-0.97
TTCAATACTAGGAATAAGCCGG,sensor-assay potency score (higher = more potent),DCPS,-0.221
TAGATCACCGTATTCTCAGGGA,sensor-assay potency score (higher = more potent),DCTN6,0.157
TTGTCTTGGAGGGAACAAGTGA,sensor-assay potency score (higher = more potent),DCPS,-0.588
TAAGAGTACATAAACACTGTGG,sensor-assay potency score (higher = more potent),DCTN6,-0.0797
TTACATCATTCAGTTGTCTTGG,sensor-assay potency score (higher = more potent),DCPS,0.191
TTTCATTTAAATCAACTCCGAT,sensor-assay potency score (higher = more potent),DCX,-0.0704
TTTATTTCCATAGCAAACTGGA,sensor-assay potency score (higher = more potent),DCX,-0.272
